# Data published in PubChem BioAssay AID504521 (NMMLSC, 2011).
# This is one part of the list. Unmarked numbers belong to inactive results.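 How the source made its calls: active means compounds whose bead fluorescence drops by more than 37 kMESF across the dose range, marking them as dye quenchers; inactive means the rest.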
# Assay: quenching of fluorescent RNA aptamer on beads, dose response, artefact control for GRK2 RNA aptamer inhibitor project, biochemical, cherry pick 1, bead-based flow cytometry (AID 504521)
# Details: active compounds read high
structure (smiles),measurement,value
COc1ccc(N2C(=O)/C(=C/c3ccco3)C(=O)NC2=S)cc1,fluorescence change (kMESF span),12 kMESF
